# Data reported in PubChem BioAssay (Tox21).
# Several values for one entry are separate records, joined by “and”; a condition that tells them apart may be missing. Equal entries are not always repeated. A structure can be active in one record and inactive in another. Activity calls are given as the source filed them. Entries that show only a call come without a potency. Unless noted, calls follow the shape of the dose curve; as a rule, active = well fitted curve in the direction sought with a large enough effect in the repeat runs; inconclusive = weak or mixed curves; inactive = no such curve, though single readings can be large; an effect the other way counts as inactive or inconclusive.
# Key:
# [1] = qHTS assay to test for compound auto fluorescence at 535 nm (green) in HEK293 cells (AID 720680)
# [2] = qHTS assay to test for compound auto fluorescence at 460 nm (blue) in HEK293 cell free culture (AID 720681)
# How it was run: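 Blue fluorescence (Ex 405/Em 460 nm, triamterene-equivalent) was read immediately after pin transfer of compound or DMSO into medium (DMEM, 10% FBS) without cells.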
# [3] = qHTS assay to test for compound auto fluorescence at 535 nm (green) in HEK293 cell free culture (AID 720682)
# How it was run: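 Green-channel intensity (Ex/Em 485/535 nm) was recorded from compound-treated wells containing only DMEM with 10% FBS. Fluorescein provided the equivalency standard.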
# [4] = qHTS assay to test for compound auto fluorescence at 590 nm (red) in HEK293 cell free culture (AID 720683)
# How it was run: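 Red-channel autofluorescence of compounds in culture medium (DMEM, 10% FBS), no cells, measured at 540/590 nm. Rose Bengal sodium is the reference fluorophore for equivalence.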
# [5] = qHTS assay to test for compound auto fluorescence at 590 nm (red) in HepG2 cell free culture (AID 720684)
# How it was run: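 Cell-free; medium MEM + 10% FBS; compound or DMSO added by pintool; read Ex 540/Em 590 nm; Rose Bengal sodium as red reference fluorophore.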
# [6] = qHTS assay to test for compound auto fluorescence at 460 nm (blue) in HepG2 cell free culture (AID 720685)
# How it was run: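 Cell-free plates of MEM plus 10% FBS received 23 nL compound or DMSO vehicle; blue-channel (405/460 nm) intensity scored against triamterene as reference fluorophore.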
# [7] = qHTS assay to test for compound auto fluorescence at 535 nm (green) in HepG2 cell free culture (AID 720686)
# [8] = qHTS assay to test for compound auto fluorescence at 460 nm (blue) in HepG2 cells (AID 720687)
# How it was run: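 Blue-channel autofluorescence (Ex/Em 405/460 nm, triamterene-equivalent) was measured after 1 hr compound exposure at 37 C, 5% CO2. Cells were HepG2, plated overnight at 37 C in MEM plus 10% FBS.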
# [9] = molecular target: Glucocorticoid receptor (Homo sapiens) (UniProt P04150); test: qHTS assay to identify small molecule agonists of the glucocorticoid receptor (GR) signaling pathway (AID 720691; active = well fitted activation curve with a large enough effect in the signal ratio in the repeat runs, not every such curve was filed as active; inconclusive = weak or mixed curves, or effect the other way; inactive = no such curve, though single readings can be large or run the other way; the % refers to the signal ratio; also: potency is read from the fitted curve at half-maximal effect); conditions: GR-bla HeLa, beta-lactamase reporter ratio, 18 h; activation: at 62.4 µM (top of the series) unless noted
# How it was run: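 Compounds in DMSO, alongside positive controls, were added to GR-bla HeLa reporter cells and incubated 18 h at 37 C; GRE-driven beta-lactamase was detected by fluorescence after 2 h with FRET substrate at room temperature.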
# [10] = qHTS assay to identify small molecule antagonists of the glucocorticoid receptor (GR) signaling pathway - cell viability counter screen (AID 720693); also: nearly all actives have a fitted effect of over 55% in size
# [11] = qHTS assay for identifying genotoxic compounds that show differential cytotoxicity against isogenic chicken DT40 cell lines with known DNA damage response pathways - wild type cell line (AID 743012); also: nearly all actives have a fitted effect of over 60% in size; also: potency is read from the fitted curve at half-maximal effect
# How it was run: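 Viability of DNA repair-proficient chicken DT40 cells was assessed by CellTiter-Glo luminescence following 40 h compound exposure at 37 C/5% CO2.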
# [12] = qHTS assay for identifying genotoxic compounds that show differential cytotoxicity against isogenic chicken DT40 cell lines with known DNA damage response pathways - Rev3 mutant cell line (AID 743014); also: nearly all actives have a fitted effect of over 55% in size; also: potency is read from the fitted curve at half-maximal effect
# [13] = qHTS assay for identifying genotoxic compounds that show differential cytotoxicity against isogenic chicken DT40 cell lines with known DNA damage response pathways - Rad54/Ku70 mutant cell line (AID 743015); also: nearly all actives have a fitted effect of over 60% in size; also: potency is read from the fitted curve at half-maximal effect
# [14] = qHTS assay to identify small molecule antagonists of the androgen receptor (AR) signaling pathway - cell viability counter screen (AID 743033; also: nearly all actives have a fitted effect of over 45% in size)
# [15] = qHTS assay to identify small molecule antagonists of the androgen receptor (AR) signaling pathway using the MDA cell line - cell viability counter screen (AID 743041; also: nearly all actives have a fitted effect of over 45% in size)
# How it was run: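 Viability read by CellTiter-Fluor fluorescence in the same wells as the antagonist screen, added after 15.5 h of a 16 h, 37C exposure. Human breast carcinoma MDA-kb2 AR-luc cells, compounds co-dosed with agonist R1881.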
# [16] = molecular target: Glucocorticoid receptor (Homo sapiens) (UniProt P04150); test: qHTS assay to identify small molecule antagonists of the glucocorticoid receptor (GR) signaling pathway (AID 720692; active = well fitted inhibition curve with a large enough effect in the signal ratio in the repeat runs, not every such curve was filed as active; inconclusive = weak or mixed curves, or effect the other way; inactive = no such curve, though single readings can be large or run the other way; the % refers to the signal ratio)
# How it was run: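 In a 1536-well cell format, compounds were added 4 h after seeding GR-bla HeLa cells, together with dexamethasone at 5 nM final; reporter activity was measured by FRET-substrate fluorescence following 18 h at 37 C.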
# [17] = molecular target: Androgen receptor (Homo sapiens) (UniProt P10275); test: qHTS assay to identify small molecule antagonists of the androgen receptor (AR) signaling pathway (AID 743035; active = well fitted inhibition curve with a large enough effect in the signal ratio in the repeat runs, not every such curve was filed as active; inconclusive = weak or mixed curves, or effect the other way; inactive = no such curve, though single readings can be large or run the other way; the % refers to the signal ratio)
# How it was run: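 Reporter HEK293 cells were exposed to compounds and R1881 overnight (16 h, 37C); beta-lactamase activity was then quantified by FRET fluorescence.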
# [18] = molecular target: Androgen receptor (Homo sapiens) (UniProt P10275); test: qHTS assay to identify small molecule agonists of the androgen receptor (AR) signaling pathway (AID 743036; active = well fitted activation curve with a large enough effect in the signal ratio in the repeat runs, with a control signal flat, not every such curve was filed as active; inconclusive = weak or mixed curves, or effect the other way; inactive = no such curve, though single readings can be large or run the other way; the % refers to the signal ratio)
# How it was run: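 Cell-based FRET reporter assay: HEK293 line with a UAS-beta-lactamase construct, compounds added in DMSO, 16 h exposure at 37C, then 2 h substrate step at room temperature and fluorescence intensity read.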
# [19] = molecular target: Androgen receptor (Homo sapiens) (UniProt P10275); test: qHTS assay to identify small molecule agonists of the androgen receptor (AR) signaling pathway using the MDA cell line (AID 743040; also: nearly all actives have a fitted effect of over 20% in size)
# How it was run: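 Luciferase agonist assay: 16 h compound exposure at 37C without CO2 in MDA-kb2 AR-luc cells, whose MMTV promoter responds to both AR and GR. Luminescence measured after 30 min room-temperature incubation with ONE-Glo.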
# [20] = molecular target: Androgen receptor (Homo sapiens) (UniProt P10275); test: qHTS assay to identify small molecule antagonists of the androgen receptor (AR) signaling pathway using the MDA cell line (AID 743042; also: nearly all actives have a fitted effect of over 55% in size)
# How it was run: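 Antagonist mode: compounds plus R1881 agonist added to MDA-kb2 AR-luc cells, incubated 16 h at 37C. Luciferase reporter luminescence quantified, with multiplexed CellTiter-Fluor readout for cell viability.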
# Chain of Glucocorticoid receptor (Homo sapiens) (P04150 whole entry, looked up): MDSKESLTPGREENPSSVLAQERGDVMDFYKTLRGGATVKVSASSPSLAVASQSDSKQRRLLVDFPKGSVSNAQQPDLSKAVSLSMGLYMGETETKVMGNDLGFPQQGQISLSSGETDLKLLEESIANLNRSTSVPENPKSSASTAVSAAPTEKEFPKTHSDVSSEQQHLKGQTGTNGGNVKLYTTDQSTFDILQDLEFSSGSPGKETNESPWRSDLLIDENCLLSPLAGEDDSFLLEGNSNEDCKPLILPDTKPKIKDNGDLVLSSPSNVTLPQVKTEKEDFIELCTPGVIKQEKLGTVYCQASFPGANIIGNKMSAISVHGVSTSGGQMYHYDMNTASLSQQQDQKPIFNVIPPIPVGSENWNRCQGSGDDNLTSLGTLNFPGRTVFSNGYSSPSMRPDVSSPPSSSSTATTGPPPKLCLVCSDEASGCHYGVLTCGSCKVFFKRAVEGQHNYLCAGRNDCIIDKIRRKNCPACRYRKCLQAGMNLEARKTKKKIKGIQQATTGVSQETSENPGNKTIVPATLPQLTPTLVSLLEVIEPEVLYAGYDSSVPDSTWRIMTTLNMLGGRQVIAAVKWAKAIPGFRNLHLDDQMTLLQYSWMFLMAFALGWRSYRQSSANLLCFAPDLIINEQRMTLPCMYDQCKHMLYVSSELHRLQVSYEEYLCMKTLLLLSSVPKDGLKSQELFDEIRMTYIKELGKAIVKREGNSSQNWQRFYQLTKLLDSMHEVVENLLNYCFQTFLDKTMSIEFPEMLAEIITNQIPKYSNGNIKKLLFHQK
# Chain of Androgen receptor (Homo sapiens) (P10275 whole entry, looked up): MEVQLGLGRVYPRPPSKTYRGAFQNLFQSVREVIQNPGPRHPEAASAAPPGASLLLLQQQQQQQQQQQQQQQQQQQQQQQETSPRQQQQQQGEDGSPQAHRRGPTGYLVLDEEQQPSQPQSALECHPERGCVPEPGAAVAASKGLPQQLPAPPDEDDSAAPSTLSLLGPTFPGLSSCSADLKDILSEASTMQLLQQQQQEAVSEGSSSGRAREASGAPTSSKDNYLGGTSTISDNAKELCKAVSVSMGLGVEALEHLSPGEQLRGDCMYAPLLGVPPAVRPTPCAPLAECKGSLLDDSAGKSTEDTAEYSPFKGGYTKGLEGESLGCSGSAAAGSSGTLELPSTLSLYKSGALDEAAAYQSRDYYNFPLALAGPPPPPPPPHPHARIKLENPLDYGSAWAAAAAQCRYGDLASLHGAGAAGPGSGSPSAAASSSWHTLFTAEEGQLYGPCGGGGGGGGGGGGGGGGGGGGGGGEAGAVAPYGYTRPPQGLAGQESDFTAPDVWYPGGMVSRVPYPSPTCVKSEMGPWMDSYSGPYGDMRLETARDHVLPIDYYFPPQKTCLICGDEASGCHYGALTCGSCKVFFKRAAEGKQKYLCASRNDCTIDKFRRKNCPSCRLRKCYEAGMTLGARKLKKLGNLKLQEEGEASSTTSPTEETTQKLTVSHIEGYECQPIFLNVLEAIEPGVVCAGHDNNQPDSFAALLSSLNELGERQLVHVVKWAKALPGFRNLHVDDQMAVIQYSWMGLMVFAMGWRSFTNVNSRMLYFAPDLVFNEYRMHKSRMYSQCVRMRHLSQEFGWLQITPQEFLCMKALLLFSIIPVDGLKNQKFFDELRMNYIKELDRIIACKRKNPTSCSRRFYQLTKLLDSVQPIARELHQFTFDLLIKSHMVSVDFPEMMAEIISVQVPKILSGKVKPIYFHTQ
Compound,outcome [1],Potency [2],outcome [3],outcome [4],outcome [5],Potency [6],outcome [7],outcome [8],Potency [9],Potency [10],Potency [11],Potency [12],Potency [13],Potency [14],Potency [15],Potency [16],outcome [17],outcome [18],outcome [19],outcome [20]
CC1=C(CC(=O)O)c2cc(F)ccc2/C1=C\c1ccc(S(C)=O)cc1 (centres undefined),inactive,inactive,inactive,inactive,inactive,inactive,inactive,inactive,inactive,inactive,inactive and 68.6 µM (active),6.86 µM (active),inactive and 24.3 µM (active),inactive,,,,,,
OCC#CCO,inactive,inactive,inactive,inactive,inactive,inactive,inactive,inactive,inactive,inactive,inactive and 54.5 µM (active),inactive and 54.5 µM (active),inactive and 48.6 µM (active),inactive,inactive,,,,,
CCCCOCCO,inactive,inactive,inactive,inactive,inactive,inactive,inactive,inactive,,inactive,inactive,inactive,inactive,inactive,inactive,inactive,,,,
C=C(C#N)C(=O)OCC,inactive,inactive,inactive,inactive,inactive,inactive,inactive,inactive,inactive,inactive,inactive and 43.3 µM (active),inactive and 43.3 µM (active),inactive and 24.3 µM (active),inactive,inactive,,,,,
O=C1CCCCC1,inactive,inactive,inactive,inactive,inactive,inactive,inactive,inactive,inactive,,inactive,inactive,inactive,inactive,inactive,,inactive,inactive,inactive,inactive
O=C(O)c1ccc([N+](=O)[O-])cc1,inactive,inactive,inactive,inactive,inactive,inactive,inactive,inactive,inactive,,inactive,inactive,inactive,inactive,inactive,,,,,
O=C(O)c1cc(-c2ccccc2)nc2ccccc12,inactive,inactive,inactive,inactive,inactive,inactive,inactive,inactive,inactive,inactive,inactive,inactive,inactive,inactive,,inactive,inactive,inactive,inactive,inactive
Cc1cc(NS(=O)(=O)c2ccc(N)cc2)no1,inactive,inactive,inactive,inactive,inactive,inactive,inactive,inactive,inactive,,inactive,inactive,inactive,inactive,inactive,,,,,
NCCNCCNCCNCCN,inactive,inactive,inactive,inactive,inactive,inactive,inactive,inactive,inactive,,inactive,,inactive,inactive,,,inactive,inactive,inactive,inactive
C=C(C)C(=O)OCCC[Si](OC)(OC)OC,inactive,inactive,inactive,inactive,inactive,inactive,inactive,inactive,inactive,,inactive,inactive,inactive,inactive,inactive,inactive,,,,
C=C(C)C(=O)OCC(CC)(COC(=O)C(=C)C)COC(=O)C(=C)C,inactive,inactive,inactive,inactive,inactive,inactive,inactive,inactive,inactive,inactive,inactive,,,inactive,,,,,,
CC(C)(CO)COC(=O)C(C)(C)CO,inactive,inactive,inactive,inactive,inactive,inactive,inactive,inactive,,inactive,inactive,inactive,inactive,inactive,inactive,inactive,inactive,inactive,inactive,inactive
Clc1cc(Cl)c(Cl)cc1Cl,inactive,inactive,inactive,inactive,inactive,inactive,inactive,inactive,inactive,inactive,inactive,inactive,inactive,inactive,inactive,,,,,
CCc1ccccc1O,inactive,inactive,inactive,inactive,inactive,inactive,inactive,inactive,,inactive,inactive,inactive,inactive,inactive,inactive,inactive,,,,
CCCCCC/C=C/CCCCCCCC(=O)O,inactive,inactive,inactive,inactive,inactive,inactive,inactive,inactive,inactive,inactive,inactive,inactive,inactive,inactive,,,,,,
CC1(C)O[C@@H]2C[C@H]3[C@@H]4C[C@H](F)C5=CC(=O)CC[C@]5(C)[C@H]4[C@@H](O)C[C@]3(C)[C@]2(C(=O)CO)O1,inactive,inactive,inactive,inactive,inactive,inactive,inactive,inactive,18.2 nM [inconclusive] (active) and 3.9 nM (active),,inactive,inactive,inactive,inactive,inactive,,,,,
